Measured values as given in the supplement of paper PMC11732987, “Enantioselective OTUD7B fragment discovery through chemoproteomics screening and high-throughput optimisation” (Communications Chemistry, 2025).

Key:
Assay in all cases: log2 ratio of Biotin-Ahx-Ub-VS probe labelling (fragment/DMSO); higher = less target engagement (more negative = stronger competition), active = hit call of the paper (q ≤ 0.05, log2 ratio ≤ -1)
Details in all cases: compound concentration: 200 uM; treatment time: 3 h
USP42 = biological target: T1, USP42 (UniProt Q9H9J4)
T1 sequence (whole entry): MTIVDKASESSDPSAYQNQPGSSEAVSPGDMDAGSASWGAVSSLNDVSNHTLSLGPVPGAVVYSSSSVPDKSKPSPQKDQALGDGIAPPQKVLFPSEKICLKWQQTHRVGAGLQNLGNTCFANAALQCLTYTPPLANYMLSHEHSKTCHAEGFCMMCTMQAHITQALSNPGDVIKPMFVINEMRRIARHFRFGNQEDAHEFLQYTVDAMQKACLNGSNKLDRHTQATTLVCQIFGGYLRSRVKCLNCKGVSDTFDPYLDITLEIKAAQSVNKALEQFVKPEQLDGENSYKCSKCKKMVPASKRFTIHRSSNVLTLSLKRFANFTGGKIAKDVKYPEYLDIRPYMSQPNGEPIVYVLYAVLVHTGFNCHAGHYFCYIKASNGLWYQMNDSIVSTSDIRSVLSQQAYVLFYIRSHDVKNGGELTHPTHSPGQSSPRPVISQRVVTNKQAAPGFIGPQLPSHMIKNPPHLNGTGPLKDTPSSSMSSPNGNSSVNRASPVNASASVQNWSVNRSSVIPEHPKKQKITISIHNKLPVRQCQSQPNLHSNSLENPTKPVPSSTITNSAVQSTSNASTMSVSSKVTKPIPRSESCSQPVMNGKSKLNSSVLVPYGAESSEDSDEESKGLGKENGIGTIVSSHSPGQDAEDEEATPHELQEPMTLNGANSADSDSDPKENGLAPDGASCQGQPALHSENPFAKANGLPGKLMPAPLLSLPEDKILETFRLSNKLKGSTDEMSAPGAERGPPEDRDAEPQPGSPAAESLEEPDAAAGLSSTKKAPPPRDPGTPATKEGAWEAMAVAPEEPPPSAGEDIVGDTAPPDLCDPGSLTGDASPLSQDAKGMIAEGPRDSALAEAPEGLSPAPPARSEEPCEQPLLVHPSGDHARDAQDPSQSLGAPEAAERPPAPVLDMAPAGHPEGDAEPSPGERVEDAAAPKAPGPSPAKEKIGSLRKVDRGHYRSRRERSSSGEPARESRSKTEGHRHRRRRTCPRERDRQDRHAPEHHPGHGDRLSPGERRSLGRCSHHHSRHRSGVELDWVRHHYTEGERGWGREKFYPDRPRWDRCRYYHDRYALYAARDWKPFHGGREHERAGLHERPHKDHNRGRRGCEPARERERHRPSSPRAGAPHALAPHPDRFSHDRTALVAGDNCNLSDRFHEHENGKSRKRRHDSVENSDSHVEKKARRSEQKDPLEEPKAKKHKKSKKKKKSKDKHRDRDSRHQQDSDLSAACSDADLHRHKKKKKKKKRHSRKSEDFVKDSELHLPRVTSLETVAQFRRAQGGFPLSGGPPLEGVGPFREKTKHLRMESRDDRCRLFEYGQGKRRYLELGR
In short: (§1)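 HEK293T lysate in Tris/CHAPS/IGEPAL buffer with protease inhibitors (495 µg per sample) was given fragment at 200 µM or vehicle for 3 h, in triplicate. It then received Biotin-Ahx-Ub-VS at 0.5 µM final for 1 h. Labelled DUBs were NeutrAvidin-enriched, digested with LysC and trypsin, and run by diaPASEF LC-MS/MS. Values are average log2 fragment/vehicle ratios by unpaired t-test on global-median-normalised Spectronaut quantities of proteins with ≥2 unique peptides.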

USP46 = USP46 (UniProt P62068)
Sequence of USP46 (P62068 whole entry): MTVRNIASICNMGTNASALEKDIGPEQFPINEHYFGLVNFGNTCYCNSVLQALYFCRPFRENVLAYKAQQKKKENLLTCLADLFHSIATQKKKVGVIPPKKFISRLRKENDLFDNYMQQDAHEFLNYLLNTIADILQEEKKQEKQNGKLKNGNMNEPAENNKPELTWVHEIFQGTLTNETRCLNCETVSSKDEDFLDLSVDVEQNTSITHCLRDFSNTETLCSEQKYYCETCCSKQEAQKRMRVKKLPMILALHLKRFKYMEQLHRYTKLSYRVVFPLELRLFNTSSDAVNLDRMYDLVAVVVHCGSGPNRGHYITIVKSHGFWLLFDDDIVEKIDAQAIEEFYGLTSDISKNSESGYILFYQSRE
In short: as §1

USP47 = biological target: T2, USP47 (UniProt Q96K76)
T2 sequence (whole entry): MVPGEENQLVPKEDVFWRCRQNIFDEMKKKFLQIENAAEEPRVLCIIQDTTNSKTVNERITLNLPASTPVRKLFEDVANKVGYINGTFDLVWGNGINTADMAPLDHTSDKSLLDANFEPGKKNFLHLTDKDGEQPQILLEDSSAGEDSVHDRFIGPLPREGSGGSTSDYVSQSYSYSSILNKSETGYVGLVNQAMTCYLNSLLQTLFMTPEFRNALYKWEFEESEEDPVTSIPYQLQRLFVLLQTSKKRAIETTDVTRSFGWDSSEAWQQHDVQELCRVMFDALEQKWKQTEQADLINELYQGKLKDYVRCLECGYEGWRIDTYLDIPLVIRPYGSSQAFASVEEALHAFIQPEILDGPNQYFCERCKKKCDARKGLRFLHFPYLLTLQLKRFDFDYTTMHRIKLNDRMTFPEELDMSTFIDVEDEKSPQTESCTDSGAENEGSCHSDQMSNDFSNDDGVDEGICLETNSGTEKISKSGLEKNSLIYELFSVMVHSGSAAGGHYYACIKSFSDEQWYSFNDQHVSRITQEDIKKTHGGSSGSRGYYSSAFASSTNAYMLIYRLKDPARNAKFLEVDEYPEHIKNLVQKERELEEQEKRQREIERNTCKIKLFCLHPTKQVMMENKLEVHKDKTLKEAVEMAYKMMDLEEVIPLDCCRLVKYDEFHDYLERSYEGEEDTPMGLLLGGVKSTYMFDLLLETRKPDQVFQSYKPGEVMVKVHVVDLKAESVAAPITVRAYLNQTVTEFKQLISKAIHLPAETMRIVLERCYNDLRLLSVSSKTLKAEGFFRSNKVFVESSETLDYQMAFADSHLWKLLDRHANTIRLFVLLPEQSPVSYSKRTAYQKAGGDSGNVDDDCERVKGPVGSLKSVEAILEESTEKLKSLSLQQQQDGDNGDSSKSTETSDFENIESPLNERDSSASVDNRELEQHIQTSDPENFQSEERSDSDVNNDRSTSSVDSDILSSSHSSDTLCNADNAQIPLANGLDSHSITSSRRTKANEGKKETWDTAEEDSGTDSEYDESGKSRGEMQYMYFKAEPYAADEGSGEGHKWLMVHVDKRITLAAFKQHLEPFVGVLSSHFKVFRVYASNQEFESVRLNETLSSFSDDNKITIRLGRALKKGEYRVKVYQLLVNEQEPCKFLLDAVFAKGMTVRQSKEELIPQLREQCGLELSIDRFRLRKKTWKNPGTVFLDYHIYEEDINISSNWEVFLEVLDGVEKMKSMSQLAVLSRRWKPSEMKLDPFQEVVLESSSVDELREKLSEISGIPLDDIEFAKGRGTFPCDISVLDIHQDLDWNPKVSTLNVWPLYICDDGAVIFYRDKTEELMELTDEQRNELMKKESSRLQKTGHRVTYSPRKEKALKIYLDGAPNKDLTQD
In short: as §1

USP48 = biological target: T3, USP48 (UniProt Q86UV5)
T3 sequence (whole entry): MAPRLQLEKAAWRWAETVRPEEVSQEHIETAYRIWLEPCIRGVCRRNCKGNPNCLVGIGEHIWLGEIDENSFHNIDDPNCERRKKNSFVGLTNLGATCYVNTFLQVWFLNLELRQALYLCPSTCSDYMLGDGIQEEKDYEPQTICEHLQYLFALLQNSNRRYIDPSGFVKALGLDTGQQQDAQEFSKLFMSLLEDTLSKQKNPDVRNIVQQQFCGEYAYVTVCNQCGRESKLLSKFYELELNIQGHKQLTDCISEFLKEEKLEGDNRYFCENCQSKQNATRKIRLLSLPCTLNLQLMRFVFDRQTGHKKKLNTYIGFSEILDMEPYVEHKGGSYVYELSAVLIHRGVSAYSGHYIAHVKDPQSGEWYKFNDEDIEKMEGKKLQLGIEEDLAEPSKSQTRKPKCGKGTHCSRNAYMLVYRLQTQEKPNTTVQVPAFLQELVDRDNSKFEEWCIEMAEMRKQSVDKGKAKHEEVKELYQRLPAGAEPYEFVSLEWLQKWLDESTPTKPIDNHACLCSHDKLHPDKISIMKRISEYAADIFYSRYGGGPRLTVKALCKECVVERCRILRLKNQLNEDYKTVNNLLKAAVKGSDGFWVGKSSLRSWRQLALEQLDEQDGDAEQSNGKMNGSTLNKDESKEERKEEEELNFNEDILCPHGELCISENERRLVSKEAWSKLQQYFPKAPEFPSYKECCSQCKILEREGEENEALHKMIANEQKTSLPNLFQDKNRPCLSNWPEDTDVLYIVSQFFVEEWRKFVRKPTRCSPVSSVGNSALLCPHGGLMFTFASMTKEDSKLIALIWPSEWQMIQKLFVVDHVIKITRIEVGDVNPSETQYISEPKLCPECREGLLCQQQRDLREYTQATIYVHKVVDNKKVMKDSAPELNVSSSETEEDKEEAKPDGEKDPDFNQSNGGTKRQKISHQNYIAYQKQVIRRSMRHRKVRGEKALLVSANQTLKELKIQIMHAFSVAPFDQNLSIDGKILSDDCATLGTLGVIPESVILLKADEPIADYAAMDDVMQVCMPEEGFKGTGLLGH
In short: as §1

USP5 = biological target: T4, USP5 (UniProt P45974)
T4 sequence (whole entry): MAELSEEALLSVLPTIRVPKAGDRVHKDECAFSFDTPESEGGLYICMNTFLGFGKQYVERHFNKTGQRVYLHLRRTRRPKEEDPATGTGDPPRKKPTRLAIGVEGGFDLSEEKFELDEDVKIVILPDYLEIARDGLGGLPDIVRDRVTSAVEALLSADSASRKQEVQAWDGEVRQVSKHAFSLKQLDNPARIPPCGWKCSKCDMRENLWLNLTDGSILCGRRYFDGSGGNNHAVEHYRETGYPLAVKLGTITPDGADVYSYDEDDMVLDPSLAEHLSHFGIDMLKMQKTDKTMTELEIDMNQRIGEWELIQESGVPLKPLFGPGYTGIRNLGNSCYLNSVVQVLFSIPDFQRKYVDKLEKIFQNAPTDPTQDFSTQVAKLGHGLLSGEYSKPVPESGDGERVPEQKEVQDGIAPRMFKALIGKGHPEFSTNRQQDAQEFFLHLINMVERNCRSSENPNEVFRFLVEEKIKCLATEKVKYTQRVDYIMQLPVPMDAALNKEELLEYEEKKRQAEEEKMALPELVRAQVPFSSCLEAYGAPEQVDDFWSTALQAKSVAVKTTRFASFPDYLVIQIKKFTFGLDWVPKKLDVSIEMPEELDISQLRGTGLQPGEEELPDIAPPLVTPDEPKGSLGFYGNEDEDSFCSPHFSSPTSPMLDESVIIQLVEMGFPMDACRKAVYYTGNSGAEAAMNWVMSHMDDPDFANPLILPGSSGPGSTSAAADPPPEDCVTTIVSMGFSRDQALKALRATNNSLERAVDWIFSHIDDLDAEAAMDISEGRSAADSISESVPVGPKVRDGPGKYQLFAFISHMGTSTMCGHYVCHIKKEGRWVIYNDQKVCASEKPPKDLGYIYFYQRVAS
In short: as §1

USP54 = USP54 (UniProt Q70EL1)
Sequence of USP54 (Q70EL1 whole entry): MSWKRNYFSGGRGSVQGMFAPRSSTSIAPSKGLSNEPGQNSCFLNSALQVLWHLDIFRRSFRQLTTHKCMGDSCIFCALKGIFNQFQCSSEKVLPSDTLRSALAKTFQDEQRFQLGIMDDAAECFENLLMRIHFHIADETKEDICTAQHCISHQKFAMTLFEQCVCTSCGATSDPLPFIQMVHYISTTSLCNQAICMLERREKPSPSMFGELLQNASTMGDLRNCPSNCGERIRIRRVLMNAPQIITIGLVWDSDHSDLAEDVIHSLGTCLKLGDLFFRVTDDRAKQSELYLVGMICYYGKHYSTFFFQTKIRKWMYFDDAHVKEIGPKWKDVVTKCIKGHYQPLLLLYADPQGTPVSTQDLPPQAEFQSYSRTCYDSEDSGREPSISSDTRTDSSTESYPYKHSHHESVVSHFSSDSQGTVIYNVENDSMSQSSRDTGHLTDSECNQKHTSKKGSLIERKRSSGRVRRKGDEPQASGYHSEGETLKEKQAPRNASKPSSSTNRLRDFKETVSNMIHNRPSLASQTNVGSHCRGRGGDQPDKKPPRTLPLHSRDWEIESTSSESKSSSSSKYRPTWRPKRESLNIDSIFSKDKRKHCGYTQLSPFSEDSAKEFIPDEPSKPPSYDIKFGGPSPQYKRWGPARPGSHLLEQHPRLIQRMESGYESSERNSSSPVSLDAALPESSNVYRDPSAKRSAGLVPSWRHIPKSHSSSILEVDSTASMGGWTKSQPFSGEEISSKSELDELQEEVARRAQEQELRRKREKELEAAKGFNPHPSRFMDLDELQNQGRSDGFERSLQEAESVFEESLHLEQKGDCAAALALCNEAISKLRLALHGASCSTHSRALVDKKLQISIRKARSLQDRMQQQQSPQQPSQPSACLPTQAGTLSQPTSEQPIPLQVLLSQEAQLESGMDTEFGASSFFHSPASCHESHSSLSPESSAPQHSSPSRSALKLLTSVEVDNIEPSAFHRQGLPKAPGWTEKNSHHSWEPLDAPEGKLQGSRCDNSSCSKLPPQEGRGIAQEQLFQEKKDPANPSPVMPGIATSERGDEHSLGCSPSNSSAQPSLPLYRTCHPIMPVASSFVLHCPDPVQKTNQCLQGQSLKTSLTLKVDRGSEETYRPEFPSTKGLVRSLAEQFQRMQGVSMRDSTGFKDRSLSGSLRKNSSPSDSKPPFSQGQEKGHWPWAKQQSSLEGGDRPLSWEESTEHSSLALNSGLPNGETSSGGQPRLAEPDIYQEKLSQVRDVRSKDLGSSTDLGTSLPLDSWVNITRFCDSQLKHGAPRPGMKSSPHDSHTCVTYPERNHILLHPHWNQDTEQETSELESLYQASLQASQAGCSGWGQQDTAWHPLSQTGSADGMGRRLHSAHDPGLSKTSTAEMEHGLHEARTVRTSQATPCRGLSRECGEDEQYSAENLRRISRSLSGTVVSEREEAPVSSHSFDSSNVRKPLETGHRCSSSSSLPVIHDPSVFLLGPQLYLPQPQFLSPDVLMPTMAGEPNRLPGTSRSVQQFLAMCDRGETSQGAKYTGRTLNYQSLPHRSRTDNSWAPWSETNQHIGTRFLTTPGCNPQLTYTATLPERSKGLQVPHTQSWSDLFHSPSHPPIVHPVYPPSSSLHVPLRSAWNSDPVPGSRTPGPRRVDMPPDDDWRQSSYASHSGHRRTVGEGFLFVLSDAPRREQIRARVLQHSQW
In short: as §1

USP7 = USP7 (UniProt Q93009)
In short: as §1

USP8 = biological target: T5, USP8 (UniProt P40818)
T5 sequence (whole entry): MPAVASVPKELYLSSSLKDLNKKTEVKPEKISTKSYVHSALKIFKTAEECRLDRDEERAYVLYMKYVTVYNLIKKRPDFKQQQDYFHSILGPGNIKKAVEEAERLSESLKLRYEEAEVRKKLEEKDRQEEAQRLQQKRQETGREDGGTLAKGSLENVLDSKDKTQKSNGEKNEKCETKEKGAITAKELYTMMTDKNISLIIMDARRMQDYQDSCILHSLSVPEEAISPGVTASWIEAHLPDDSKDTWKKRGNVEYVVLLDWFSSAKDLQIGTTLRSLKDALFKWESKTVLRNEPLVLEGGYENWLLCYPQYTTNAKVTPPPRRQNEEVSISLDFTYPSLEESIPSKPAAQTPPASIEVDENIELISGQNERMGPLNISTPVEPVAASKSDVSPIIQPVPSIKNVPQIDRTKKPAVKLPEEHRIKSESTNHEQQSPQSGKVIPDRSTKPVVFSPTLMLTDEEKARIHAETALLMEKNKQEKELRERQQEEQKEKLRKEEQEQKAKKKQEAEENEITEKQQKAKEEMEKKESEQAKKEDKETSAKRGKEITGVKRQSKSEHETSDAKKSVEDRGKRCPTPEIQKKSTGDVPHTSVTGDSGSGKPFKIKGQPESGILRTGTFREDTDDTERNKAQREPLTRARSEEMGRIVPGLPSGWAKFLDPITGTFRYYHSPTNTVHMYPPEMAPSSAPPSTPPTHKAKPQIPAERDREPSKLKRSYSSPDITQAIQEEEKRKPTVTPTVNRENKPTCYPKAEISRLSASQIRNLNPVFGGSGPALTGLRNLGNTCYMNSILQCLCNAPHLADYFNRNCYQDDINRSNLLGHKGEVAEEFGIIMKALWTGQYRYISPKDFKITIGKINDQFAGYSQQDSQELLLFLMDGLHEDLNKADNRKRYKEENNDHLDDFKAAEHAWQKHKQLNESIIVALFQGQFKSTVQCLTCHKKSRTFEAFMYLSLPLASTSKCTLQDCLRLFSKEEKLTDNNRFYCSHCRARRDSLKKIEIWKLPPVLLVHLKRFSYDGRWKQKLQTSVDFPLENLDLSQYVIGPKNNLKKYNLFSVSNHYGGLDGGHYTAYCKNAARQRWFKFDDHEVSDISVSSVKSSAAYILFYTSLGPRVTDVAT
In short: as §1

USP9X = USP9X (UniProt Q93008)
Sequence of USP9X (Q93008 whole entry): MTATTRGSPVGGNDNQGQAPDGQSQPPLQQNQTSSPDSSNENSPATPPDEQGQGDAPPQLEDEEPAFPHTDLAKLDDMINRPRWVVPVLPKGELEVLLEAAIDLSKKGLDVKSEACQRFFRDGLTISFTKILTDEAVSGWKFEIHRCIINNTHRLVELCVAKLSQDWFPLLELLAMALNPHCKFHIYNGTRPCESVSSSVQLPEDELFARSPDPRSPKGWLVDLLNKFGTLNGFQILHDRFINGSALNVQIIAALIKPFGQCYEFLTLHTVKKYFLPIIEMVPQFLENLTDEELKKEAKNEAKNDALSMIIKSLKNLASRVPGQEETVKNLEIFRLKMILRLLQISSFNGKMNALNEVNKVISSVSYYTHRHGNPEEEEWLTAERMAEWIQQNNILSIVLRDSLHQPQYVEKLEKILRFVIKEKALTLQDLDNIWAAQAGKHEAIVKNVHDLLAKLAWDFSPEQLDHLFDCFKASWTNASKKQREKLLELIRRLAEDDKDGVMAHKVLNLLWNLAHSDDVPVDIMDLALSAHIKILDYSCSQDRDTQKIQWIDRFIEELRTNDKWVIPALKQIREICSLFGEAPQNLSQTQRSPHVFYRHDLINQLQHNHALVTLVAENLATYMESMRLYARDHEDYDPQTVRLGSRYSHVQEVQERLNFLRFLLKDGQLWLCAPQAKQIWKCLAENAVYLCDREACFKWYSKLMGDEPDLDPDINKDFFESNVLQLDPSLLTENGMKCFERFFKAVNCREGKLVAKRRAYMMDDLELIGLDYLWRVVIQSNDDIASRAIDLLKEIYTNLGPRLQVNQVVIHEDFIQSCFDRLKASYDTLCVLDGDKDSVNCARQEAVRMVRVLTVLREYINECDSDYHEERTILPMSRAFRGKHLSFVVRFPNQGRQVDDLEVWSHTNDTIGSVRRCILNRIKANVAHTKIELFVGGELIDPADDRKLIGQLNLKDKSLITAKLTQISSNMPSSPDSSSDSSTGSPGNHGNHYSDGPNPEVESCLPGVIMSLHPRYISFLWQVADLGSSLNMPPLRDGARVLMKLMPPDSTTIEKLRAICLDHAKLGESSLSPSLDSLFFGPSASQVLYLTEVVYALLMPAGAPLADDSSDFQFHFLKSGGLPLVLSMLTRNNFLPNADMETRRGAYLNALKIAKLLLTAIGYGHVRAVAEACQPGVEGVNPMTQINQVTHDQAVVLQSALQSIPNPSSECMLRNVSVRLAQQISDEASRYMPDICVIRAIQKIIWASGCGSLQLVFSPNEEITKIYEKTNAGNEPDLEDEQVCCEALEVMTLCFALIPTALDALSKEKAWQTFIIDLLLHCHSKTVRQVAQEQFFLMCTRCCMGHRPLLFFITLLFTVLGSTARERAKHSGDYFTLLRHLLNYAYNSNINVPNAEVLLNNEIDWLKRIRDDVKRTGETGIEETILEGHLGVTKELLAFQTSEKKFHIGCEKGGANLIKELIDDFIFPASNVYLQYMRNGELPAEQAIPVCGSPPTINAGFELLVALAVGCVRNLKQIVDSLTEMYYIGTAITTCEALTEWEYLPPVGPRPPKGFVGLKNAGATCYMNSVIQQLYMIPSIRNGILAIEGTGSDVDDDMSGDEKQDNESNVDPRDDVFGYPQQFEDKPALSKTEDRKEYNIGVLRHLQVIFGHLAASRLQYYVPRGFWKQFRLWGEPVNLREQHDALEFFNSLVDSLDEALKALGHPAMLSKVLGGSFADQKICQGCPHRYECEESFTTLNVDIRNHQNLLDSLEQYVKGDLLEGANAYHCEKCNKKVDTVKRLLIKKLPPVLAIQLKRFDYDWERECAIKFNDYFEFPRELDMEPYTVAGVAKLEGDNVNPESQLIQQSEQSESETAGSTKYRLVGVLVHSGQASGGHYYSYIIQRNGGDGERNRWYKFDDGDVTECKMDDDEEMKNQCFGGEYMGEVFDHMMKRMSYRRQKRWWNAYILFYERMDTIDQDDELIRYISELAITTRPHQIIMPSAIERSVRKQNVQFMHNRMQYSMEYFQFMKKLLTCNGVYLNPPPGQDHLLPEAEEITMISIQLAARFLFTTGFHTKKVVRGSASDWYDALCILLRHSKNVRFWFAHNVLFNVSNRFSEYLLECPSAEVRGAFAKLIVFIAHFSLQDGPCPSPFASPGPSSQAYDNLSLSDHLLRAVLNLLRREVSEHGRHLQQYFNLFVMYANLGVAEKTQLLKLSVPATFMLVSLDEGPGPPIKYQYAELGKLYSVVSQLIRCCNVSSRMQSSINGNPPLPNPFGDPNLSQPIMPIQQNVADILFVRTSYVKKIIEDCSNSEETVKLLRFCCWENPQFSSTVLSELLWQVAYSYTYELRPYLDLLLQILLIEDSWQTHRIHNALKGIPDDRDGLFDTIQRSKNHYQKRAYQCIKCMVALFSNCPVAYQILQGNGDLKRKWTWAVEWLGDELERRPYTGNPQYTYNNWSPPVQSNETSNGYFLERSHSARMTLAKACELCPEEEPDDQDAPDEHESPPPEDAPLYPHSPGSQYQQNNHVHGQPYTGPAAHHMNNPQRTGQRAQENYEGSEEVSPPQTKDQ
In short: as §1

UniProt O00487 = biological target: UniProt O00487
Sequence of UniProt O00487 (O00487 whole entry): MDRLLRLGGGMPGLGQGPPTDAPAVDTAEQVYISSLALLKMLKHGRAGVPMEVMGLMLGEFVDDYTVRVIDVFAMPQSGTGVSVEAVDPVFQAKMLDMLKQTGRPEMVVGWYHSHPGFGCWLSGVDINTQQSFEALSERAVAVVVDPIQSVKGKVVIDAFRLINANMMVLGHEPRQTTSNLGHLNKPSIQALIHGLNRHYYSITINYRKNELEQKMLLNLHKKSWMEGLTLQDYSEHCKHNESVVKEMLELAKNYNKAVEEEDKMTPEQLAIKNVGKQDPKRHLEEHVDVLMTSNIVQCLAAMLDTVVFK
In short: as §1

Measured: log2 ratio of Biotin-Ahx-Ub-VS probe labelling

Cl.O=C(CCl)N1CCn2cncc2C1
inactive: USP42 0.404 | USP46 -0.137 | USP47 0.174 | USP48 -0.0876 | USP5 -0.362 | USP54 0.158 | USP7 -0.527 | USP8 -0.217 | USP9X -0.0687 | UniProt O00487 -0.0669
